Data reported in the supplement of paper PMC10849652.
About 7,900 targets were measured; listed, in parts, are those with a hit and a random draw of the rest. About 0.6% of all pairs of compound and target were hits. Values without a mark were called inactive.

Experiments:
Test in all cases: log2 fold change, soluble protein after heating vs DMSO (PISA); higher = thermal stabilisation; K562 cells, 10 uM, 30 min; active = over 0.2 and 3.5 SD of the protein, either way, in both replicates (recomputed)
[1] = compound: CC[C@@H]1C(=O)N(C)c2cnc(Nc3ccc(C(=O)NC4CCN(C)CC4)cc3OC)nc2N1C1CCCC1
Summary of the method: (§1)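 Aliquots of K562 cells (2×10^6 cells/mL) treated with 10 μM compound for 30 min were heated for 3 min over 48°C-58°C. After pooling and extraction in PBS with 0.5% NP-40 at 4°C, soluble protein from a 21,000xg, 90 min spin was quantified by TMTpro 16plex LC-MS/MS with channel sums equalised. Thermal stability is expressed against control samples, from duplicates, as a log2 fold change.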

volasertib = compound: CC[C@@H]1C(=O)N(C)c2cnc(Nc3ccc(C(=O)N[C@H]4CC[C@H](N5CCN(CC6CC6)CC5)CC4)cc3OC)nc2N1C(C)C [volasertib]
Summary of the method: as §1

[2] = compound: CC[C@H](C)N1C=C(C2=C(C=C(C=C21)C3=CN=C(C=C3)N4CCNCC4)C(=O)NCC5=C(C=C(NC5=O)C)C)C
Summary of the method: as §1

epoxomicin = compound: CC[C@H](C)[C@@H](C(=O)N[C@@H]([C@@H](C)O)C(=O)N[C@@H](CC(C)C)C(=O)[C@]1(CO1)C)NC(=O)[C@H]([C@@H](C)CC)N(C)C(=O)C [epoxomicin]
Summary of the method: as §1

[3] = compound: CCn1c(C(=O)N(C2CC2)C2CC2)cc2c3c(ncn3C)c(Nc3cc(C)n(C)n3)nc21
Summary of the method: as §1

[4] = compound: CCn1cc(-c2ccnc3[nH]c(-c4cccc(CN(C)C)c4)cc23)c(-c2ccc(NC(=O)N(C)C)cc2)n1
Summary of the method: as §1

[5] = compound: CN(C)CC(=O)Nc1ccc2[nH]c(=O)c3ccccc3c2c1
Summary of the method: as §1

rosiglitazone = compound: CN(CCOC1=CC=C(C=C1)C[C@H]2C(=O)NC(=O)S2)C3=CC=CC=N3 (racemic) [rosiglitazone]
Summary of the method: as §1

[6] = compound: CN1C2=C(C3=C1C(=O)N(N=C3)CC4=CC(=CC=C4)N)SC(=C2)S(=O)C
Summary of the method: as §1

[7] = compound: CN1CCC(CNc2ccc3ncc(-c4cccc(OC(F)(F)F)c4)n3n2)CC1
Summary of the method: as §1

UniProt Q9BWG4, sequence (Q9BWG4 whole entry, looked up): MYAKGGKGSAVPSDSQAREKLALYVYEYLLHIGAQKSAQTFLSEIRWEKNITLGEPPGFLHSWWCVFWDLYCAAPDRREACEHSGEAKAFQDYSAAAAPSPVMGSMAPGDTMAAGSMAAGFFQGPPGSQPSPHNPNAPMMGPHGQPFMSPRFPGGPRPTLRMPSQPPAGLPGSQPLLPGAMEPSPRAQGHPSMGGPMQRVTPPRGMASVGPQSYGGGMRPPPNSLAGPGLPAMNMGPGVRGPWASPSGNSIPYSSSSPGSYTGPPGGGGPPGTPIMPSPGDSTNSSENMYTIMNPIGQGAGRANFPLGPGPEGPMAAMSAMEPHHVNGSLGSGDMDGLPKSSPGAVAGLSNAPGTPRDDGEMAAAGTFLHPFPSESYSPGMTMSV
UniProt Q92544, sequence (Q92544 whole entry, looked up): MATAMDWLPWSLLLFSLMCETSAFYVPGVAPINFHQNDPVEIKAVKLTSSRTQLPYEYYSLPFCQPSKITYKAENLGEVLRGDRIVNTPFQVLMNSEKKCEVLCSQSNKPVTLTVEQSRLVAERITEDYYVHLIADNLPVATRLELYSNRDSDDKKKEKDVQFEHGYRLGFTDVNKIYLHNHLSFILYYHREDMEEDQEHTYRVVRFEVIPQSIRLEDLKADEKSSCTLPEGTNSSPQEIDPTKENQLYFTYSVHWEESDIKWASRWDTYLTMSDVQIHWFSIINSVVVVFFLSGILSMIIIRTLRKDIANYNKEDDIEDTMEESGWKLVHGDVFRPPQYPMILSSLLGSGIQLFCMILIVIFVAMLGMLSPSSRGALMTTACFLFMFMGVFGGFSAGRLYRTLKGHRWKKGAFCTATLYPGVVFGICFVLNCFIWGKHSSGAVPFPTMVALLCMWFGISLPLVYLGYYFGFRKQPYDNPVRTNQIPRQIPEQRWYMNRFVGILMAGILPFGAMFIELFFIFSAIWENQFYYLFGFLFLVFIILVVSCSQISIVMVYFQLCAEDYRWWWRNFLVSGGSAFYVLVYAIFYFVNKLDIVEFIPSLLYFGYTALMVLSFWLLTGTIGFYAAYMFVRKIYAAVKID
UniProt P30626, sequence (P30626 whole entry, looked up): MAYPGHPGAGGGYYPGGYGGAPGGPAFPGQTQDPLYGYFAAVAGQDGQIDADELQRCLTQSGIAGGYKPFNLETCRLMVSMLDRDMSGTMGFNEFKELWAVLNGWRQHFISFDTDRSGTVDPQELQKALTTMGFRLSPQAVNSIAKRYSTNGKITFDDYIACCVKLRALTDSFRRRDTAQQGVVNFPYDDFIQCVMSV
UniProt Q8WVK2, sequence (Q8WVK2 whole entry, looked up): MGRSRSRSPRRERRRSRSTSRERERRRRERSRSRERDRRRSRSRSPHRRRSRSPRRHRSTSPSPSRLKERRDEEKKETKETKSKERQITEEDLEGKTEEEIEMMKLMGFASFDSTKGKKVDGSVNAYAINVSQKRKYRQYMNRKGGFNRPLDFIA
UniProt Q92609, sequence (Q92609 whole entry, looked up): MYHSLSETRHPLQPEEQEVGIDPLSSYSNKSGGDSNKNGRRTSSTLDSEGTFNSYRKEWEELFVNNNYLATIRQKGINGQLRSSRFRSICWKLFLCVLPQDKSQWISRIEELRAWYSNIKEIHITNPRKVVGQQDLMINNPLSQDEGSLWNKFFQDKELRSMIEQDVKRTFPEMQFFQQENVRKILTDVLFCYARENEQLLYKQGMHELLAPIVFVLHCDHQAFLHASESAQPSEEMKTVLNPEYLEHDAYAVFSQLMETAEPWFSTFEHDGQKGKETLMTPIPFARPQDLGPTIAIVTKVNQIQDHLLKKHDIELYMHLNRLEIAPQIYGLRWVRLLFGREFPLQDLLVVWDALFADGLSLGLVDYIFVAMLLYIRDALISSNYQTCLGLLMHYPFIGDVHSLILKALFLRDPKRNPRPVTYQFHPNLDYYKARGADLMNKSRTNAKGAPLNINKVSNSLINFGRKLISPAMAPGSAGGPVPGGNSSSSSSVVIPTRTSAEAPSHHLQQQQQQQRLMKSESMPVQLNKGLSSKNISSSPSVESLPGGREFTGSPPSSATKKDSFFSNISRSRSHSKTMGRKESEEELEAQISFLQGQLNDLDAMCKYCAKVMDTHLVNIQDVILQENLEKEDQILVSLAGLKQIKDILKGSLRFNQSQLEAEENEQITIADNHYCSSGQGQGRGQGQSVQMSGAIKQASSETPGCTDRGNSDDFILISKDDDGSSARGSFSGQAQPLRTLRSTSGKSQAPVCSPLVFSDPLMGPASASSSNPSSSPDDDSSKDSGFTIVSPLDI
UniProt Q96QD8, sequence (Q96QD8 whole entry, looked up): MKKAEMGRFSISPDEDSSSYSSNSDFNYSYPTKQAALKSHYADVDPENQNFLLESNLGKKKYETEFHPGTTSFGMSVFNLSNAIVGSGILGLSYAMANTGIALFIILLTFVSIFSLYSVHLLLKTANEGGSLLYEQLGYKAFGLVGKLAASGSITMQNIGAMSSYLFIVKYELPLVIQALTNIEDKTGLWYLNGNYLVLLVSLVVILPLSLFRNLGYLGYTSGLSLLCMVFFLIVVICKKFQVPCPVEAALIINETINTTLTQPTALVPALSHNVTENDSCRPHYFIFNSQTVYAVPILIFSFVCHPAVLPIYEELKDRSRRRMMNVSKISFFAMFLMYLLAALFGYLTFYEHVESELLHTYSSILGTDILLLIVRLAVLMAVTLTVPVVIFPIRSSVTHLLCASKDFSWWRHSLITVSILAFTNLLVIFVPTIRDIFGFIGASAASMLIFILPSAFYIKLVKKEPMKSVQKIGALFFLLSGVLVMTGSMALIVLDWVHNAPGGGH
UniProt Q9NQZ5, sequence (Q9NQZ5 whole entry, looked up): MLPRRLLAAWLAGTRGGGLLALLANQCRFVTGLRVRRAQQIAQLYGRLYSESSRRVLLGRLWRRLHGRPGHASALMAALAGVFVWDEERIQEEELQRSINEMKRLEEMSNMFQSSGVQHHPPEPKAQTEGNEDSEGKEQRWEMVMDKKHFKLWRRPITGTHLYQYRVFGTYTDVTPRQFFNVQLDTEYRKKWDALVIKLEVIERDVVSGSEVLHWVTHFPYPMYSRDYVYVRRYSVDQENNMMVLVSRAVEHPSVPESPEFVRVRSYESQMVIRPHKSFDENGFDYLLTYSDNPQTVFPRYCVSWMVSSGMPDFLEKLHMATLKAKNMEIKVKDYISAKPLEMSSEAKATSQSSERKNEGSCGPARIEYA
UniProt Q9UL54, sequence (Q9UL54 whole entry, looked up): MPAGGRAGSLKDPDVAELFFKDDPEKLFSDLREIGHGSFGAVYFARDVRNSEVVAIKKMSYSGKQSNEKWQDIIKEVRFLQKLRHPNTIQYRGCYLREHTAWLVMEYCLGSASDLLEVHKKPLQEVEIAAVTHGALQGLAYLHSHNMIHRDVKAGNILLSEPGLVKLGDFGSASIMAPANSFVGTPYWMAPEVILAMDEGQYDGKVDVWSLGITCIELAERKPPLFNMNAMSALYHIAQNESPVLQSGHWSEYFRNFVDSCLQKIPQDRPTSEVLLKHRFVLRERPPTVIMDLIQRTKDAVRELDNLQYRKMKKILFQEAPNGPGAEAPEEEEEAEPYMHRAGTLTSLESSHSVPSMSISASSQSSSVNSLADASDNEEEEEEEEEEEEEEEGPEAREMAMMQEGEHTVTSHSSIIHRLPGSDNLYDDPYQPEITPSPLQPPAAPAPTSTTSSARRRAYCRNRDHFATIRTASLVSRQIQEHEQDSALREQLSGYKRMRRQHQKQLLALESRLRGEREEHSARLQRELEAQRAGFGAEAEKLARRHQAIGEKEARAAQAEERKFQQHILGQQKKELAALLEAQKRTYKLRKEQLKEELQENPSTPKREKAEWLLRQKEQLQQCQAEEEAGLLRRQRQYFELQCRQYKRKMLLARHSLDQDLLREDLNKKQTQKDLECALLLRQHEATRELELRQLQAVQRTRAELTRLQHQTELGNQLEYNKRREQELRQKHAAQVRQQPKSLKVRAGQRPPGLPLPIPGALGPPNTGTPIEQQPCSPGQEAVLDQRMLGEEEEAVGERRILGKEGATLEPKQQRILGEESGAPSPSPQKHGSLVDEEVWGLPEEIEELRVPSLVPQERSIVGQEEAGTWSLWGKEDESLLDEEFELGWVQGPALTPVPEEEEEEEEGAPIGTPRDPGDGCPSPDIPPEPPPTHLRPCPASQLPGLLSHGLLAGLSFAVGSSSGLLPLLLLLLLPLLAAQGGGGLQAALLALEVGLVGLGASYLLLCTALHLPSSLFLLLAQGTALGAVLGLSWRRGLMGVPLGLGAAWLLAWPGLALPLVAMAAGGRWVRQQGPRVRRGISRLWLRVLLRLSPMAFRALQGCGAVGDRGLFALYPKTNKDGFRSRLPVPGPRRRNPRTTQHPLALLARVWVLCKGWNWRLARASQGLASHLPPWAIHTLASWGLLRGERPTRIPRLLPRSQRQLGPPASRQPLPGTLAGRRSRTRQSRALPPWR
UniProt Q8WU79, sequence (Q8WU79 whole entry, looked up): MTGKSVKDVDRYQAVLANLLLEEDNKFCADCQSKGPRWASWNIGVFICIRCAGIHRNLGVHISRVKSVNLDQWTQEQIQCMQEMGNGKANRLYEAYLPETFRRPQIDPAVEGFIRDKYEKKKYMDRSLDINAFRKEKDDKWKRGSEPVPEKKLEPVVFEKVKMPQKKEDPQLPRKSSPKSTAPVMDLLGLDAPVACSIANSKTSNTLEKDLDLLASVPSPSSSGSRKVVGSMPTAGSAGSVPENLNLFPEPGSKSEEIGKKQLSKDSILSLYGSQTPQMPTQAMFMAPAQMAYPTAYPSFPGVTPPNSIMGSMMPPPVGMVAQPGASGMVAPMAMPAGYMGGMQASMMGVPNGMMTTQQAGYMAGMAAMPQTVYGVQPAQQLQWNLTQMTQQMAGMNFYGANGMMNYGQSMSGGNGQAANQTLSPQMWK
UniProt P55061, sequence (P55061 whole entry, looked up): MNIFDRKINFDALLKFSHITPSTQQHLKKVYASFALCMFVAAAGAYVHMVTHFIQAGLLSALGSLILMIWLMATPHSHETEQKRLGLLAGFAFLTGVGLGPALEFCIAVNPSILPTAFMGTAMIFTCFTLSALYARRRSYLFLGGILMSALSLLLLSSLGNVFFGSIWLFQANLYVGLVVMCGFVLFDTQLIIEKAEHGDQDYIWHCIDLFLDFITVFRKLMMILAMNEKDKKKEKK

| Target | log2 fold change [1] | log2 fold change (volasertib) | log2 fold change [2] | log2 fold change (epoxomicin) | log2 fold change [3] | log2 fold change [4] | log2 fold change [5] | log2 fold change (rosiglitazone) | log2 fold change [6] | log2 fold change [7] |
| --- | --- | --- | --- | --- | --- | --- | --- | --- | --- | --- |
| SMC5 (UniProt Q8IY18) | 0.042 | 0.054 | -0.009 | 0.018 | -0.023 | -0.025 | 0.033 | 0 | 0.005 | 0.037 |
| TLK2 isoform 2 (UniProt Q86UE8) | -0.015 | -0.112 | 0.029 | -0.01 | 0.057 | -0.024 | -0.012 | 0.014 | -0.039 | -0.054 |
| SRI (UniProt P30626) | 0.008 | -0.111 | -0.013 | 0.393 (active) | 0.09 | -0.058 | 0.009 | 0.003 | -0.071 | 0.126 |
| TIAL1 isoform 2 (UniProt Q01085) | 0.042 | -0.042 | 0.006 | 0.001 | 0.01 | 0.026 | -0.056 | -0.019 | -0.063 | -0.03 |
| TM9SF4 (UniProt Q92544) | -0.225 | -0.484 (active) | 0.024 | -0.055 | 0.035 | 0.052 | 0.001 | 0.082 | -0.05 | -0.084 |
| TBC1D5 isoform 2 (UniProt Q92609) | -0.397 (active) | -0.854 (active) | 0.113 | 0.069 | -0.076 | -0.016 | 0.039 | 0.022 | 0.021 | -0.375 (active) |
| SRCAP (UniProt Q6ZRS2) | 0.068 | -0.207 | -0.059 | – | 0.066 | -0.041 | 0.121 | 0.01 | -0.001 | -0.006 |
| SUN1 isoform 9 (UniProt O94901) | 0.13 | 0.018 | -0.065 | -0.021 | 0.027 | 0.135 | 0.002 | – | 0.037 | -0.111 |
| SSBP4 (UniProt Q9BWG4) | 0 | -0.056 | -0.036 | – | -0.116 | -0.009 | – | 0.162 | -0.238 | 0.036 |
| TAOK2 (UniProt Q9UL54) | 0.024 | -0.061 | -0.006 | -0.01 | -0.277 | -0.076 | – | – | – | 0.01 |
| TMBIM6 isoform 2 (UniProt P55061) | -0.075 | -0.061 | -0.041 | 0.25 | -0.055 | – | 0.066 | -0.046 | -0.007 | – |
| SLC38A7 (UniProt Q9NVC3) | -0.283 | -0.054 | -0.023 | 0.078 | -0.018 | 0.109 | -0.123 | 0.036 | – | -0.589 |
| SRSF9 (UniProt Q13242) | 0.189 | 0.414 | -0.004 | -0.421 | 0.097 | 0.323 | -0.106 | -0.07 | 0.506 | 0.364 |
| SRFBP1 (UniProt Q8NEF9) | 0.208 | 0.157 | -0.094 | -0.047 | -0.088 | 0.049 | – | 0.078 | 0.117 | 0.277 |
| SRXN1 (UniProt Q9BYN0) | -0.031 | -0.083 | 0.027 | 0.069 | – | 0.159 | 0.046 | 0.124 | – | -0.199 |
| SLC38A2 (UniProt Q96QD8) | 0.035 | 0.004 | -0.091 | -0.078 | 0.084 | – | -0.022 | 0.002 | -0.1 | – |
| TEX264 (UniProt Q9Y6I9) | 0.016 | 0.356 | -0.073 | 0 | -0.201 | 0.499 | 0.098 | 0.039 | 0.182 | 0.262 |

| Target | log2 fold change [1] | log2 fold change (volasertib) | log2 fold change [2] | log2 fold change (epoxomicin) | log2 fold change [3] | log2 fold change [4] | log2 fold change [5] | log2 fold change (rosiglitazone) | log2 fold change [6] | log2 fold change [7] |
| --- | --- | --- | --- | --- | --- | --- | --- | --- | --- | --- |
| SLC39A11 (UniProt Q8N1S5) | 0.102 | 0.071 | 0.007 | – | 0 | -0.136 | -0.062 | -0.007 | -0.021 | 0.15 |
| TM7SF3 (UniProt Q9NS93) | -0.136 | -0.178 | -0.074 | – | -0.006 | – | – | -0.022 | 0.025 | – |
| SYMPK (UniProt Q92797) | -0.341 | -0.5 (active) | -0.289 | 0.073 | -0.036 | -0.026 | 0.123 | 0.13 | 0.076 | -0.141 |
| TACC2 (UniProt O95359) | -0.013 | -0.048 | 0.014 | – | 0.012 | 0.041 | -0.069 | 0.039 | 0 | -0.044 |
| SNRNP27 (UniProt Q8WVK2) | 0.029 | 0.014 | -0.08 | 0.01 | 0.051 | 0.038 | 0.005 | -0.027 | 0.051 | -0.032 |
| TENT5C (UniProt Q5VWP2) | -0.073 | -0.038 | 0.005 | – | 0.085 | 0.009 | 0.031 | 0.033 | -0.066 | -0.082 |
| STOM (UniProt P27105) | 0.087 | 0.096 | -0.08 | -0.006 | 0.009 | -0.164 | -0.057 | -0.065 | 0.085 | 0.317 (active) |
| SYNE2 isoform 2 (UniProt Q8WXH0) | 0.039 | -0.025 | -0.145 | – | -0.181 | -0.274 | -0.044 | 0.053 | -0.021 | -0.025 |
| STARD7 (UniProt Q9NQZ5) | -0.07 | -0.032 | 0.007 | 0.024 | 0.037 | -0.123 | 0.012 | 0.055 | 0.012 | -0.158 |
| SLC29A3 (UniProt Q9BZD2) | 0.171 | 0.007 | 0.05 | -0.048 | 0.047 | – | 0.002 | -0.049 | -0.161 | – |
| SMAP2 (UniProt Q8WU79) | -0.054 | -0.3 (active) | 0.131 | 0.056 | -0.015 | -0.009 | 0.008 | 0.073 | -0.021 | 0.015 |
| STAT3 (UniProt P40763) | -0.336 (active) | -0.767 (active) | 0.056 | 0.002 | -0.052 | -0.059 | 0.052 | 0.063 | -0.047 | -0.275 (active) |
| SLC35F6 (UniProt Q8N357) | -0.099 | -0.053 | 0.087 | 0.021 | 0.11 | – | 0.034 | 0.047 | -0.029 | – |
| TIMM10B (UniProt Q9Y5J6) | 0.033 | -0.011 | -0.064 | 0.274 | 0.115 | -0.033 | -0.12 | -0.041 | 0.063 | 0.131 |
| SLC35A1 (UniProt P78382) | 0.148 | 0.118 | -0.034 | 0.018 | -0.002 | – | -0.056 | -0.013 | -0.191 | – |
| SNX15 (UniProt Q9NRS6) | 0.177 | -0.223 | -0.023 | – | – | -0.016 | -0.045 | -0.051 | 0.119 | 0.039 |
